PubChem BioAssay (NCI)
The panel holds about 83,000 compounds, 20% with a hit somewhere; the sample as a whole holds those more often.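 48-hour exposure, single concentration, 96-well plates; percent growth endpoint where 0 means no net growth. Active: below 10.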 Unmarked numbers belong to inactive results. Activity calls are given as the source filed them.

Experiments:
Assay in all cases: NCI-60 one-dose screen, 48 h (100 = growth as untreated, 0 = no growth, -100 = all killed)
Settings in all cases: 10 µM unless noted
HCT-15 colon = tested on: HCT-15 colon
HT29 colon = tested on: HT29 colon
SNB-75 CNS = tested on: SNB-75 CNS
SNB-19 CNS = tested on: SNB-19 CNS
U251 CNS = tested on: U251 CNS
PC-3 prostate = tested on: PC-3 prostate
UACC-62 melanoma = tested on: UACC-62 melanoma
SK-MEL-28 melanoma = tested on: SK-MEL-28 melanoma
SK-MEL-2 melanoma = tested on: SK-MEL-2 melanoma
SN12C renal = tested on: SN12C renal
UO-31 renal = tested on: UO-31 renal
TK-10 renal = tested on: TK-10 renal
ACHN renal = tested on: ACHN renal
CAKI-1 renal = tested on: CAKI-1 renal
A498 renal = tested on: A498 renal
CCRF-CEM leukemia = tested on: CCRF-CEM leukemia
MOLT-4 leukemia = tested on: MOLT-4 leukemia
EKVX NSCLC = tested on: EKVX NSCLC
LOX IMVI melanoma = tested on: LOX IMVI melanoma

Q: How did the growth (HCT-15 colon) turn out when `COc1cc(Nc2cc(C)nc(N3CCN(c4ccnc5cc(Cl)ccc45)CC3)n2)cc(OC)c1` was run?
A: 5.63% (active)

Q: And the growth (HT29 colon)?
A: 3.4% (active)

Q: And the growth (SNB-75 CNS)?
A: 8.38% (active)

Q: What about the growth (SNB-19 CNS) of the same molecule?
A: 27.5%

Q: And the growth (U251 CNS)?
A: 9.56% (active)

Q: What about the growth (PC-3 prostate) of the same molecule?
A: 22.8%

Q: And the growth (UACC-62 melanoma)?
A: -2.21% (active)

Q: What about the growth (SK-MEL-28 melanoma) of the same molecule?
A: 44.5%

Q: And the growth (SK-MEL-2 melanoma)?
A: 26%

Q: And the growth (SN12C renal)?
A: 0.314% (active)

Q: What about the growth (UO-31 renal) of the same molecule?
A: -9.39% (active)

Q: What about the growth (TK-10 renal) of the same molecule?
A: 17.9%

Q: What about the growth (ACHN renal) of the same molecule?
A: 7.48% (active)

Q: And the growth (CAKI-1 renal)?
A: 10.8%

Q: And the growth (A498 renal)?
A: -12.5% (active)

Q: And the growth (CCRF-CEM leukemia)?
A: 5.29% (active)

Q: And the growth (MOLT-4 leukemia)?
A: 5.97% (active)

Q: What does the source list for `OCCNc1nccc(N2CCN(c3ccnc4cc(Cl)ccc34)CC2)n1`?
A: growth (HCT-15 colon): 51.3%; growth (HT29 colon): 45.7%; growth (SNB-75 CNS): 71.3%; growth (SNB-19 CNS): 88.9%; growth (U251 CNS): 86%; growth (PC-3 prostate): 72.2%; growth (UACC-62 melanoma): 71.4%; growth (SK-MEL-28 melanoma): 94%; growth (SK-MEL-2 melanoma): 84.1%; growth (SN12C renal): 84.5%; growth (UO-31 renal): 47.7%; growth (TK-10 renal): 94.4%; growth (ACHN renal): 92.5%; growth (CAKI-1 renal): 77%; growth (A498 renal): 15.5%; growth (CCRF-CEM leukemia): 66.5%; growth (MOLT-4 leukemia): 52.4%

Q: Which growth (HCT-15 colon) does the source give for `CN1CCN(c2nc(NCCCCNc3ccnc4cc(Cl)ccc34)c3ccccc3n2)CC1` here?
A: 37.4%

Q: And the growth (HT29 colon)?
A: 4.42% (active)

Q: And the growth (SNB-75 CNS)?
A: 76.9%

Q: And the growth (SNB-19 CNS)?
A: 53.5%

Q: And the growth (U251 CNS)?
A: 2.52% (active)

Q: What about the growth (PC-3 prostate) of the same molecule?
A: 66.3%

Q: And the growth (UACC-62 melanoma)?
A: 63.9%

Q: What about the growth (SK-MEL-28 melanoma) of the same molecule?
A: -0.901% (active)

Q: And the growth (SK-MEL-2 melanoma)?
A: 87.3%

Q: And the growth (EKVX NSCLC)?
A: 80.7%

Q: And the growth (SN12C renal)?
A: 79.8%

Q: What about the growth (UO-31 renal) of the same molecule?
A: 46.1%

Q: And the growth (TK-10 renal)?
A: 73%

Q: And the growth (ACHN renal)?
A: 74.3%

Q: What about the growth (A498 renal) of the same molecule?
A: 71.1%

Q: What about the growth (CCRF-CEM leukemia) of the same molecule?
A: 35.3%

Q: What about the growth (MOLT-4 leukemia) of the same molecule?
A: 43.9%

Q: Which results are given for `COC(=O)c1ccc(Cn2cnc3c(N)ncnc32)cc1`?
A: growth (HCT-15 colon): 99.8%; growth (HT29 colon): 98.6%; growth (SNB-75 CNS): 86.7%; growth (SNB-19 CNS): 104%; growth (U251 CNS): 111%; growth (PC-3 prostate): 111%; growth (UACC-62 melanoma): 102%; growth (SK-MEL-28 melanoma): 104%; growth (SK-MEL-2 melanoma): 90.8%; growth (EKVX NSCLC): 102%; growth (SN12C renal): 102%; growth (UO-31 renal): 89.9%; growth (TK-10 renal): 86.3%; growth (ACHN renal): 101%; growth (CAKI-1 renal): 103%; growth (A498 renal): 104%; growth (CCRF-CEM leukemia): 102%; growth (MOLT-4 leukemia): 93.2%

Q: `CN1CCN(CCCOc2cccc3nc(Nc4ccc(Cl)c(F)c4)ccc23)CC1` was tested. Which growth (HCT-15 colon) did it give?
A: -48.3% (active)

Q: What about the growth (HT29 colon) of the same molecule?
A: -59.7% (active)

Q: What about the growth (SNB-75 CNS) of the same molecule?
A: 48.2%

Q: What about the growth (SNB-19 CNS) of the same molecule?
A: 42.3%

Q: And the growth (U251 CNS)?
A: 26.1%

Q: And the growth (PC-3 prostate)?
A: 39%

Q: What about the growth (UACC-62 melanoma) of the same molecule?
A: -55.5% (active)

Q: What about the growth (SK-MEL-28 melanoma) of the same molecule?
A: 18.1%

Q: And the growth (SK-MEL-2 melanoma)?
A: 83.7%

Q: And the growth (EKVX NSCLC)?
A: 61.7%

Q: What about the growth (SN12C renal) of the same molecule?
A: 63.7%

Q: And the growth (UO-31 renal)?
A: 22.5%

Q: And the growth (TK-10 renal)?
A: 88.4%

Q: And the growth (ACHN renal)?
A: 10.5%

Q: And the growth (CAKI-1 renal)?
A: 56.2%

Q: And the growth (A498 renal)?
A: 55.4%

Q: What about the growth (CCRF-CEM leukemia) of the same molecule?
A: 19.3%

Q: And the growth (MOLT-4 leukemia)?
A: -22% (active)

Q: For `CC1C(/C=N/Nc2ccccc2)C(C#N)(C#N)C1(C#N)C#N` (stereo not drawn), which growth (HCT-15 colon) is on record?
A: 69.2%

Q: What about the growth (HT29 colon) of the same molecule?
A: 97.6%

Q: And the growth (SNB-75 CNS)?
A: 71.7%

Q: What about the growth (SNB-19 CNS) of the same molecule?
A: 98.6%

Q: What about the growth (U251 CNS) of the same molecule?
A: 101%

Q: What about the growth (PC-3 prostate) of the same molecule?
A: 65.9%

Q: And the growth (UACC-62 melanoma)?
A: 5.25% (active)

Q: And the growth (LOX IMVI melanoma)?
A: 38.7%

Q: And the growth (SK-MEL-28 melanoma)?
A: 100%

Q: And the growth (SK-MEL-2 melanoma)?
A: 85.2%

Q: What about the growth (EKVX NSCLC) of the same molecule?
A: 71.8%

Q: What about the growth (TK-10 renal) of the same molecule?
A: 130%

Q: And the growth (ACHN renal)?
A: 44.4%

Q: And the growth (A498 renal)?
A: 99.9%

Q: And the growth (CCRF-CEM leukemia)?
A: 58%

Q: What about the growth (MOLT-4 leukemia) of the same molecule?
A: 67%

Q: Which results are given for `CCCn1c(=O)[nH]c(N)c([C@H]2c3ccccc3Oc3[nH]c(=O)n(CCC)c(=O)c32)c1=O`?
A: growth (HCT-15 colon): 48.9%; growth (HT29 colon): 85.3%; growth (SNB-75 CNS): 82.9%; growth (SNB-19 CNS): 97.8%; growth (U251 CNS): 81.8%; growth (PC-3 prostate): 107%; growth (UACC-62 melanoma): 80.6%; growth (LOX IMVI melanoma): 64.8%; growth (SK-MEL-28 melanoma): 73%; growth (SK-MEL-2 melanoma): 92%; growth (EKVX NSCLC): 93.2%; growth (UO-31 renal): 78.8%; growth (TK-10 renal): 79%; growth (CAKI-1 renal): 86.1%; growth (A498 renal): 92.9%; growth (CCRF-CEM leukemia): 14.3%; growth (MOLT-4 leukemia): 39.5%

Q: What does the source list for `CCNC(=O)Oc1ccc(/C(=C(\C)c2ccc(Cl)cc2)c2ccc(OCCN3CCCCC3)cc2)cc1`?
A: growth (HCT-15 colon): 2.75% (active); growth (HT29 colon): 0.431% (active); growth (SNB-75 CNS): 61.7%; growth (SNB-19 CNS): 64.5%; growth (U251 CNS): 32.9%; growth (PC-3 prostate): 28.7%; growth (UACC-62 melanoma): -45.7% (active); growth (LOX IMVI melanoma): 10.6%; growth (SK-MEL-28 melanoma): -30.4% (active); growth (SK-MEL-2 melanoma): 62.9%; growth (EKVX NSCLC): 57.4%; growth (UO-31 renal): 39.3%; growth (TK-10 renal): 83.7%; growth (ACHN renal): 79.9%; growth (A498 renal): 83.6%; growth (CCRF-CEM leukemia): 22.4%; growth (MOLT-4 leukemia): 10.7%

Q: How did the growth (HCT-15 colon) turn out when `OCC(O)c1nc2ccc3[nH]ncc3c2c2c1CCCC2` (stereo not drawn) was run?
A: 5.03% (active)

Q: What about the growth (HT29 colon) of the same molecule?
A: 9.08% (active)

Q: And the growth (SNB-75 CNS)?
A: -60.8% (active)

Q: What about the growth (SNB-19 CNS) of the same molecule?
A: 7.63% (active)

Q: What about the growth (U251 CNS) of the same molecule?
A: 7.68% (active)

Q: And the growth (PC-3 prostate)?
A: 9.74% (active)

Q: And the growth (UACC-62 melanoma)?
A: -8.7% (active)

Q: And the growth (LOX IMVI melanoma)?
A: 2.42% (active)

Q: What about the growth (SK-MEL-28 melanoma) of the same molecule?
A: -3.58% (active)

Q: And the growth (SK-MEL-2 melanoma)?
A: 9.63% (active)

Q: What about the growth (UO-31 renal) of the same molecule?
A: 7.51% (active)

Q: What about the growth (TK-10 renal) of the same molecule?
A: 4.51% (active)

Q: What about the growth (ACHN renal) of the same molecule?
A: 4.18% (active)

Q: And the growth (CAKI-1 renal)?
A: 7.54% (active)

Q: And the growth (CCRF-CEM leukemia)?
A: 6.71% (active)

Q: What about the growth (MOLT-4 leukemia) of the same molecule?
A: 1.37% (active)
